# In the supplement of paper PMC8728848:
# The full list was thinned out, with the strongest signals kept by preference.
# B1: NKp30 (Homo sapiens), O14931 (protein)
# chain: LWVSQPPEIRTLEGSSAFLPCSFNASQGRLAIGSVTWFRDEVVPGKEVRNGTPEFRGRLAPLASSRFLHDHQAELHIRDVRGHDASIYVCRVEVLGLGVGTGNGTRLVVEKEHPQLG
# Assays:
# Experiment in all cases: glycan array binding signal (z-score within array); higher = stronger binding
# Conditions in all cases: glycan notation: IUPAC condensed, linker removed
# Fuc(a1-2)Gal(b1-3)GalNAc = molecular target: Fuc(a1-2)Gal(b1-3)GalNAc
# In short: (§1)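 From the Consortium for Functional Glycomics database, 3228 arrays were curated, keeping only those whose protein sequence was available. Binding is given as a within-array Z-score averaged across arrays sharing a protein sequence and across linkers. Negative Z-scores can be read as non-binding.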
# [1] = molecular target: Fuc(a1-2)Gal6S(b1-4)Glc6S
# In short: as §1
# [2] = molecular target: Fuc(a1-3)[Gal3S(b1-4)]Glc
# In short: as §1
# [3] = molecular target: Fuc(a1-3)[Gal3S(b1-4)]Glc6S
# In short: as §1
# [4] = molecular target: Fuc(a1-3)[Gal3S(b1-4)]GlcNAc6S
# In short: as §1
# Gal(b1-3)Gal = molecular target: Gal(b1-3)Gal
# In short: as §1
# Gal(b1-3)GalNAc = molecular target: Gal(b1-3)GalNAc
# In short: as §1
# [5] = molecular target: Gal(b1-3)GalNAc(b1-3)Gal(b1-4)Glc
# In short: as §1
# Gal3S(b1-4)Glc6S = molecular target: Gal3S(b1-4)Glc6S
# In short: as §1
# Gal3S(b1-4)GlcNAc6S = molecular target: Gal3S(b1-4)GlcNAc6S
# In short: as §1
# Gal3S6S(b1-4)GlcNAc6S = molecular target: Gal3S6S(b1-4)GlcNAc6S
# In short: as §1
# Gal4S6S(b1-4)GlcNAc = molecular target: Gal4S6S(b1-4)GlcNAc
# In short: as §1
# Gal6S(b1-4)Glc6S = molecular target: Gal6S(b1-4)Glc6S
# In short: as §1
# Glc(a1-4)Glc = molecular target: Glc(a1-4)Glc
# In short: as §1
# Glc(a1-6)Glc(a1-6)Glc = molecular target: Glc(a1-6)Glc(a1-6)Glc
# In short: as §1
# [6] = molecular target: GlcNAc(a1-6)Gal(b1-4)GlcNAc
# In short: as §1
# [7] = molecular target: Neu5Ac(a2-3)Gal(b1-3)[Neu5Ac(a2-3)Gal(b1-4)]GlcNAc
# In short: as §1
# [8] = molecular target: Neu5Ac(a2-3)Gal(b1-3)[Neu5Ac(a2-6)]GalNAc
# In short: as §1
# [9] = molecular target: Neu5Ac(a2-3)[GalNAc(b1-4)]Gal(b1-4)GlcNAc
# In short: as §1
# [10] = molecular target: Neu5Ac(a2-6)Gal(b1-4)GlcNAc(b1-3)Gal(b1-4)[Fuc(a1-3)]GlcNAc(b1-3)Gal(b1-4)[Fuc(a1-3)]GlcNAc
# In short: as §1
# [11] = molecular target: Neu5Ac(a2-8)Neu5Ac(a2-3)[GalNAc(b1-4)]Gal(b1-4)Glc
# In short: as §1
binder,measurement,setting,value
B1,glycan array binding signal (z-score),Fuc(a1-2)Gal(b1-3)GalNAc,-0.862
same,glycan array binding signal (z-score),[1],2.23
same,glycan array binding signal (z-score),[2],0.441
same,glycan array binding signal (z-score),[3],0.61
same,glycan array binding signal (z-score),[4],0.561
same,glycan array binding signal (z-score),Gal(b1-3)Gal,-0.378
same,glycan array binding signal (z-score),Gal(b1-3)GalNAc,-0.24
same,glycan array binding signal (z-score),[5],-0.43
same,glycan array binding signal (z-score),Gal3S(b1-4)Glc6S,2.3
same,glycan array binding signal (z-score),Gal3S(b1-4)GlcNAc6S,2.56
same,glycan array binding signal (z-score),Gal3S6S(b1-4)GlcNAc6S,2.38
same,glycan array binding signal (z-score),Gal4S6S(b1-4)GlcNAc,2.56
same,glycan array binding signal (z-score),Gal6S(b1-4)Glc6S,2.44
same,glycan array binding signal (z-score),Glc(a1-4)Glc,-0.398
same,glycan array binding signal (z-score),Glc(a1-6)Glc(a1-6)Glc,-0.195
same,glycan array binding signal (z-score),[6],-0.667
same,glycan array binding signal (z-score),[7],0.776
same,glycan array binding signal (z-score),[8],-0.06
same,glycan array binding signal (z-score),[9],-0.354
same,glycan array binding signal (z-score),[10],-0.472
same,glycan array binding signal (z-score),[11],-0.18
